PERK inh: blocks human PERK kinase; Q9NZJ5; CHO PERK-DD fusion, SEAP luminescence translation reporter; inhibition, % at 5.6 µM; 0.17% of 220,000 active; AID 1416;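 active = inhibition above the mean inhibition of all tested compounds plus 3 SD, set separately per screening campaign, cut at about 2.9% in these data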;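 note: PERK kinase domain activated by AP20187 dimerizer at 100 nM; 0% = DMSO with dimerizer and 100% = rapamycin at 8.4 µM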
eIF4H FP inh: inhibitors of RNA binding by human eIF4H. AID 2012. 0.94% of 290,000 active. inhibition, % at 35 µM. Q15056. eIF4H fluorescence polarization binding assay;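 note: calls also rest on retests at 20 µM and on dose response follow-up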
eIF4E 4G PPI: inhibitors of eIF4E and eIF4G interaction in translation initiation. P63073+Q04637. TR-FRET eIF4E-eIF4GI(517-606) binding, 2 h. inhibition, % at 21.7 µM. 0.37% of 220,000 active;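 active = inhibition above about 30%, limit read from the data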;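 note: 0% = full FRET control wells and 100% = background wells lacking eIF4GI fragment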
PABP FP inh: PABP-poly(A) binding inhibition; P11940; PABP-poly(A) RNA binding, fluorescence polarization; inhibition, % at 35 µM; 1% of 290,000 active; AID 2014;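 note: calls also rest on retests at 20 µM and on dose response follow-up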
MLLE-PAM2 inh: inhibitors of microRNA-mediated deadenylation, human PABP1 MLLE binding | P11940 | GST-MLLE / FITC-PAM2 fluorescence polarization | inhibition, % at 20 µM | 0.36% of 360,000 active | AID 588489; in the data active = inhibition above about 35%, passing the limit was not always enough;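 note: plate controls were DMSO wells with GST-MLLE for no effect and wells lacking GST-MLLE protein for full effect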
M18AAP inhibitor: PfM18AAP enzyme inhibition | recombinant PfM18AAP, H-Glu-NHMec fluorogenic cleavage | inhibition, % at 7.35 µM | 1.2% of 290,000 active | AID 1822;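 active = inhibition above the campaign mean inhibition over all tested compounds plus 3 SD, cut at about 28% in these data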;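 note: 0% = plate median of test compound wells and 100% = 2 mM ZnCl2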
* hit, by the source's call; ? = inconclusive; / = no result given; [ ] = dose if it differs, or a comment. Rows were chosen to be rich in hits. Some 2.4% of all compounds tested hit in one or more screens of this group. Unless noted, the rule behind the calls is not given here.

SMILES	PERK inh	eIF4H FP inh	eIF4E 4G PPI	PABP FP inh	MLLE-PAM2 inh	M18AAP inhibitor
Oc1ccc(CCc2n[nH]c(=S)n2-c2ccc(F)cc2)cc1	1	7	6	8	-6	29*
Cc1nc2ccc(C(=O)Nc3ccc4c(c3)OCC(=O)N4)cn2c1N(C)C(=O)CCc1ccccc1	/	/	/	/	-8	/
CCC(C(=O)OCC(=O)Nc1cc(OC)ccc1OC)c1ccccc1 (centres undefined)	1	-6	-5	50*	-13	4
CCN(CC)c1ccc(C2C(C(C)=O)C(=O)CC(C)(O)C2C(C)=O)cc1 (centres undefined)	0	/	/	/	-17	26
Nc1ccc(N(c2ccccc2)c2ccc(N)cc2)cc1	-1	6	41*[fluorescence artefact?]	2	-6	6
O=C(c1coc(=O)c(Br)c1)N1CCCc2ccccc21	2	67*	/	98*	-18	-1
O=C(CSC1=Nc2ccccc2C2=NC(CC(=O)NC3CCCCC3)C(=O)N12)NCc1ccco1 (centres undefined)	1	?	6	?	49*	-4
CC(C)(C)c1ccc2c(c1)OC(C(=O)N/N=C\c1ccc(-c3cccc(C(=O)O)c3)o1)CO2 (centres undefined)	1	73*	-5	68*	2	7
COC(=O)/C(C(C)=O)=C(/C=C/C=C/N(C)C)N(C)C	1	80*	-1	72*	19	3
CC1CCC(C(C)C)C(OCC(O)CN2CCCC(C)C2)C1 (centres undefined)	0	-2	-2	10	4	-1
CCCS(=O)(=O)N1CCN=C1SCc1ccc(F)cc1	/	-3	/	11	-4	-3
CC(=O)Oc1c(/C=C(\C#N)C(N)=O)[nH]c2ccccc12	2.9*	47	5	-7	-47	20
O=C1NC(=S)S/C1=C\c1ccc(SCc2ccco2)o1	1	95	22	1	3	37*
CC1CCCN(CC(=O)N2c3ccccc3Sc3ccccc32)C1 (centres undefined)	1	3.1*	3	54	0	-11
CCc1nnc(N/N=C/c2ccc(O)c(OC)c2)n1N	/	-12	/	3	7	-1
COc1ccc(OCC(=O)N/N=C/c2ccc(O[C@@H]3O[C@H](CO)[C@@H](O)[C@H](O)[C@H]3O)cc2)cc1	3.4*	-2	-2	-2	-1	10
Oc1c(Br)cc2oc3c(c2c1CNCc1ccccc1)CCCC3	1	26	1	9	-18	31*
Cc1ccccc1NC(=O)NNC(=O)c1ccc2ccccc2c1	/	4	/	0	1	15
O=C(N/N=C/c1ccc(OC(=O)c2ccccc2Cl)cc1)c1ccccn1	/	-10	/	5	-12	5
O=C(COC(=O)CNC(=O)c1ccc(Cl)cc1)Nc1ccc(Cl)cc1C(F)(F)F	-1	7	-3	46	5	2
c1ccc2[nH]c(CSc3nc4ccccc4o3)nc2c1	0	-15	-5	-1	35*	3
Cc1ccc(CCNC(=O)CC(C)CC2=NS(=O)(=O)c3ccccc3N2)cc1 (centres undefined)	/	/	/	/	-2	4
CCN(CC)S(=O)(=O)c1ccc(C(=O)NC(=S)N(CCC#N)Cc2cccnc2)cc1	1	-2	0	2	-57	7
Cc1ccc(O)c(Nc2nc(-c3ccccc3)nc3ccccc23)c1	/	-6	/	2	-9	-8
COc1ccccc1NC(=O)NNC(=O)c1ccc2ccccc2c1	/	-3	/	-2	-11	4
SMILES	PERK inh	eIF4H FP inh	eIF4E 4G PPI	PABP FP inh	MLLE-PAM2 inh	M18AAP inhibitor
CCOC(=O)c1c(C)oc2c1c(CN1CCN(C(=O)OCC)CC1)c(O)c1ccccc12	1	12	8	4	24	5
O=C(Nc1ccc(C(=O)O)cc1)/C(=C\c1ccco1)NC(=O)c1ccccc1Cl	/	28	/	18	1	30*
Cc1cc(NN)nc2ccc(Cl)cc12	0	1	1	-10	-36	31*
Cc1ccc(-c2csc3ncnc(SCc4ccc(C(=O)O)cc4)c23)cc1	2	95*	13	86	-11	-3
O=C1CN(C(=O)/C=C/c2ccco2)c2ccccc2N1	0	71*	13	14	-16	-13
Cc1cc(C(=O)CSc2nc(N)cc(N)n2)c(C)n1-c1cccc(C(F)(F)F)c1	0	56*	1	-3	-14	23
CCOc1cc(C(c2c(C)[nH][nH]c2=O)c2c(C)[nH][nH]c2=O)ccc1O	0	0	-2	-5	-15	30*
CCOC(=O)C1=C(O)/C(=C/c2ccc(OCC(=O)O)c(OCC)c2)SC1=Nc1ccccc1	0	8	2	4	15	4
Oc1cccc(Nc2ccccc2)c1	/	/	/	/	9	/
CC(=O)Nc1ccc(-c2ccnc3c2CC(C(=O)Nc2cccc(OC(F)(F)F)c2)O3)cc1 (centres undefined)	/	/	/	/	-7	/
Cc1nn(C)cc1/C=C(/C#N)C(N)=O	1	-2	5	-1	-1	1
Cc1ccc(C(=O)Cn2nc(C)c([N+](=O)[O-])c2C)c(C)c1	0	6	4	5	-5	1
Cc1ccc2c(c1)N(C)/C(=C/c1cccc[n+]1C)S2	/	6	/	64*	-145	-8
C/C(=N\Nc1ccc([N+](=O)[O-])cc1)c1cc2ccccc2o1	-1	57*	4	11	-136	-4
O=C(/N=C1\NC(=O)C(F)(C(F)(F)F)S1)NC1CCCCC1 (centres undefined)	/	122*	44*	102	-7	/
O=c1[nH][nH]c(=O)n1-c1ccccc1	1	10	0	15	-8	8
O=C(O)C1CCCCN1C(=O)c1ccc(S(=O)(=O)N2CCCCCC2)cc1 (centres undefined)	/	/	/	/	-9	/
CCOc1cc(N2CCOCC2)c(OCC)cc1NC(=O)CSc1n[nH]c(N)n1	0	-1	3	16	-7	3
CCC(CC)C(=O)NCc1ccc2c(c1)cc(C)n2C	0	2	3	8	21	-3
CSc1nc2ccc(NC(=O)NC(=O)c3c(F)cccc3F)cc2s1	0	-6	4	-5	6	-9
CCCc1cc(=O)oc2c(CNc3ccc(OCC)cc3)c(O)ccc12	/	76	/	39*	-37	7
Cc1cccc2c3c([nH]c12)CCN(C)C3	/	14	/	-10	-1	29*
COc1cnc(-c2cccc(C(F)(F)F)c2)[nH]c1=O	2	5	1	-5	-7	-4
CC(=O)/C=C(\C)NCCNc1c(F)c(F)c(CO)c(F)c1F	1	-2	-2	1	12	2

Screens (PubChem BioAssay)
